113 sequences from paper PMC10668032, “Altered binding affinity of SIX1-Q177R correlates with enhanced WNT5A and WNT pathway effector expression in Wilms tumor” can be followed below.

The full ranking holds about 33,000 sequences; the median of “e-score” is about -0.05, and the highest 2% start at about 0.38. The list comes from a sample in which the highest values are over-represented; it also holds similar and randomly drawn sequences.

The assay concerns the target T1, SIX1-Q177R homeodomain (human, UniProt Q15475 108-198, Q177R).
T1 sequence: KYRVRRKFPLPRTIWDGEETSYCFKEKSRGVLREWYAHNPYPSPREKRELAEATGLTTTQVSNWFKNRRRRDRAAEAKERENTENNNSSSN
Nature of the assay: universal protein binding microarray; Universal all-10-mer PBM (8x60K, AMADID 030236), 300 nM GST-tagged protein, Alexa Fluor 488 anti-GST; buffer, salt, pH and temperature not stated (as in Berger); high values mean tight binding. The settings on record: protein: ivt; tags: N-terminal GST; dsDNA, one strand shown. An outline of the steps:
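Binding of GST-tagged homeodomains is given as 8-mer E-scores from the Universal PBM Analysis Suite. The proteins were produced by in vitro transcription/translation, quantified by anti-GST western blot against a recombinant GST standard curve, and applied in duplicate at 300 nM final concentration to universal 'all 10-mer' protein binding microarrays (8×60K format).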
As to ACCCTACC, the binding signal came to 0.193 ± 0.0205 E-score. As for CAGTGTCA, the figure is 0.4579 ± 0.00161 E-score.

For GAAGCACC, the binding signal was 0.238 ± 0.00424 E-score. As for CCACCTTC, the figure is 0.19 ± 0.00382 E-score; as for AACGGTGC, 0.184 ± 0.0227 E-score; as for GCTGTGTA, 0.223 ± 0.0192 E-score. As for ACACTCTG, the figure is 0.404 ± 0.00495 E-score; as for CCGTGTAG, 0.4463 ± 0.00194 E-score; as for AAGTGTCG, 0.384 ± 0.00583 E-score.

Turning to CCTACACC, the binding signal stood at 0.4819 ± 0.00223 E-score. As for AACAGGTG, the binding signal came to 0.327 ± 0.0196 E-score. With ACTCCCGC, the binding signal was determined as 0.253 ± 0.0194 E-score. As for CCGTGCAC, the figure is 0.198 ± 0.0196 E-score. As to ACCCCGGC, the binding signal was 0.262 ± 0.0281 E-score. Regarding CCCCCGAA, the binding signal was 0.238 ± 0.0222 E-score. As for AATCTGAC, the figure is 0.17 ± 0.00849 E-score; as for TAGCTACA, 0.209 ± 0.0332 E-score. As for AACACACG, the figure is 0.231 ± 0.0156 E-score. As for GAAGTGTA, the figure is 0.368 ± 0.0537 E-score.

With GGAGACAC, the binding signal was 0.397 ± 0.0125 E-score. Take CACACGCC: the binding signal was determined as 0.252 ± 0.0122 E-score. As for CGGGACAC, the figure is 0.42 ± 0.00537 E-score; as for CCACCCTA, 0.174 ± 0.00684 E-score. As for CCCCGCTA, the figure is 0.199 ± 0.0313 E-score; as for ACACATAT, 0.239 ± 0.0295 E-score; as for ACTTAATG, 0.219 ± 0.0268 E-score. As for CATGTGTA, the figure is 0.2594 ± 0.00165 E-score. On to CCGACACC, for which the binding signal came out at 0.488 ± 0.0101 E-score.

Regarding CGAACACG, the binding signal was determined as 0.3556 ± 0.00281 E-score. CCAACAAC: the binding signal is 0.211 ± 0.0163 E-score. For the sequence ATACCATC, the binding signal came to 0.151 ± 0.00506 E-score. As for AGAGGTGC, the figure is 0.19 ± 0.0288 E-score; as for ACACCAGA, 0.472 ± 0.00546 E-score; as for CCACTACA, 0.298 ± 0.0151 E-score.

For ATGAGACA, the binding signal is 0.159 ± 0.0072 E-score. In the case of GAACACCC, the binding signal turned out to be 0.4707 ± 0.00185 E-score.

For the sequence GTAATCGA, the binding signal worked out at 0.204 ± 0.015 E-score. As for GCGTTTAC, the figure is 0.16 ± 0.0218 E-score; as for AGTGTACA, 0.418 ± 0.0292 E-score.

As for ACGCGGGC, the binding signal turned out to be 0.164 ± 0.0117 E-score. In the case of TAATGACA, the binding signal came to 0.203 ± 0.0464 E-score.

As for CGGGGTAC, the binding signal amounted to 0.224 ± 0.0106 E-score. With GAAGACAC, the binding signal came out at 0.38 ± 0.00523 E-score. As for AACACCAG, the figure is 0.4653 ± 0.00151 E-score; as for AACACGCA, 0.396 ± 0.0109 E-score. Regarding AGGTATCA, the binding signal is 0.324 ± 0.0386 E-score. As for ACCCACAA, the figure is 0.151 ± 0.0489 E-score; as for GTACACCA, 0.4849 ± 0.00112 E-score; as for CTGGGTAC, 0.278 ± 0.0111 E-score. As for CATGACCC, the figure is 0.218 ± 0.0214 E-score; as for GGGTGCAC, 0.28 ± 0.022 E-score; as for GATACACC, 0.469 ± 0.00549 E-score. As for GGCACACC, the figure is 0.351 ± 0.0301 E-score; as for CACCTCGA, 0.217 ± 0.0155 E-score.

As for AGTGTTGA, the binding signal amounted to 0.318 ± 0.0168 E-score. As for CCCGCCAC, the figure is 0.195 ± 0.0268 E-score; as for CCTACACA, 0.18 ± 0.0508 E-score. Consider GATTGAAC, for which the binding signal was found to be 0.162 ± 0.0507 E-score. As for ATACCGGG, the figure is 0.213 ± 0.0219 E-score; as for ACCGCGAA, 0.1607 ± 0.000856 E-score; as for CGGGGATA, 0.202 ± 0.00822 E-score. With GCACCAAC, the binding signal was 0.261 ± 0.0127 E-score. TACACTAA: the binding signal was determined as 0.381 ± 0.0182 E-score. As for GATCCCTA, the figure is 0.24 ± 0.0333 E-score. As for ACAATACA, the figure is 0.194 ± 0.0158 E-score; as for CACGGGAG, 0.17 ± 0.0204 E-score; as for GGGGTCGA, 0.298 ± 0.0393 E-score. With GGGACACC, the binding signal was 0.478 ± 0.0106 E-score. In the case of GATACTCC, the binding signal stood at 0.223 ± 0.00252 E-score.

As for TAGGTACA, the binding signal was found to be 0.179 ± 0.00841 E-score. Turning to CACGAAGA, the binding signal is 0.183 ± 0.0282 E-score. Take GTCAAACA: the binding signal came to 0.1886 ± 0.00104 E-score.

In the case of ACCTCACA, the binding signal is 0.244 ± 0.00679 E-score.

For the sequence ACACTACG, the binding signal turned out to be 0.388 ± 0.00491 E-score.

Regarding AGAACACC, the binding signal stood at 0.459 ± 0.00494 E-score. As for ACCCCTGG, the figure is 0.163 ± 0.00865 E-score; as for GTACGCTA, 0.153 ± 0.0129 E-score; as for ATCGACTC, 0.201 ± 0.019 E-score. As for GTCACGAC, the figure is 0.164 ± 0.0297 E-score; as for AGCAACAC, 0.361 ± 0.00441 E-score; as for GTTCGGGA, 0.15 ± 0.0437 E-score.

CCCCGTGC: the binding signal came to 0.244 ± 0.0265 E-score. TAGTGTGA: the binding signal came to 0.258 ± 0.0135 E-score. As for CCCCAAGC, the figure is 0.228 ± 0.0222 E-score; as for ACTCCCCT, 0.249 ± 0.0205 E-score; as for CCGAACAC, 0.4236 ± 0.00158 E-score.

For ACACGGTG, the binding signal is 0.438 ± 0.00996 E-score. As for CGACACAA, the figure is 0.201 ± 0.104 E-score; as for GTGTTTTA, 0.361 ± 0.026 E-score; as for ACACCGTC, 0.4594 ± 0.0011 E-score. As for ACCAATAC, the figure is 0.1574 ± 0.000269 E-score; as for GACACTCA, 0.422 ± 0.00429 E-score; as for ATGTACCC, 0.19 ± 0.00303 E-score. As for ATTGATCC, the figure is 0.187 ± 0.0355 E-score; as for ATAGGTAC, 0.166 ± 0.021 E-score.

Consider CTAAAACA, for which the binding signal worked out at 0.211 ± 0.0343 E-score.

Take CACACCGG: the binding signal was determined as 0.418 ± 0.0186 E-score. As for GGAGGGGA, the figure is 0.158 ± 0.02 E-score. As for ACCCCGTC, the figure is 0.178 ± 0.0222 E-score.

As for CTCGTGTA, the binding signal stood at 0.398 ± 0.00843 E-score. On to ACCCACAG, for which the binding signal amounted to 0.217 ± 0.00978 E-score. As for CCCATACA, the figure is 0.192 ± 0.0397 E-score; as for CGAGTCAC, 0.196 ± 0.0324 E-score; as for ACCCGTCT, 0.178 ± 0.0209 E-score. CCCCGGCC: the binding signal was determined as 0.233 ± 0.0259 E-score. For CACTACGG, the binding signal turned out to be 0.188 ± 0.0252 E-score.

Consider CCGAGTGA, for which the binding signal is 0.156 ± 0.00131 E-score. On to GAGTGTTA, for which the binding signal amounted to 0.407 ± 0.0179 E-score.

In the case of GACCCCCA, the binding signal was 0.233 ± 0.0487 E-score. As for AGACTCGG, the figure is 0.16 ± 0.0294 E-score; as for CCGACACG, 0.418 ± 0.0317 E-score. With ACCACGTC, the binding signal amounted to 0.182 ± 0.0198 E-score.

On to ACACTACT, for which the binding signal came to 0.393 ± 0.0188 E-score.
